Data: PubChem BioAssay (Tox21)
Where “and” joins values, the source holds several entries; their conditions need not be identical. Equal entries are not always repeated. The source holds several records for some structures; these can differ, active in one and inactive in another. Calls of active or inactive are those of the source. A call without a number means that no potency is given here. Unless noted, calls come from the whole dose curve; as a rule, active = well fitted curve in the direction sought with a large enough effect in the repeat runs; inconclusive = weak or mixed curves; inactive = no such curve, though single readings can be large; an effect the other way counts as inactive or inconclusive.

Columns and labels:
[1] = qHTS assay to identify small molecule antagonists of the thyroid receptor (TR) signaling pathway - cell viability counter screen (AID 743064); note: nearly all actives have a fitted effect of over 50% in size
Outline: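 In rat pituitary GH3.TRE-Luc reporter cells co-exposed to compound and 1 nM T3 for 23.5 h, cytotoxicity was assessed with CellTiter-Fluor in the same wells, read by fluorescence.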

[2] = qHTS assay to identify small molecule antagonists of the thyroid receptor (TR) signaling pathway (AID 743065); note: nearly all actives have a fitted effect of over 55% in size; note: potency is the fitted concentration of half-maximal effect
Outline: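 Antagonism measured as loss of luciferase signal in GH3 cells stably carrying a TRE-luciferase reporter, co-treated with compound and T3 (1 nM final) for 23.5 h at 37 C. Viability was read in the same well by CellTiter-Fluor.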

[3] = system: thyroid hormone receptor (rat, GH3 cells); experiment: qHTS assay to identify small molecule agonists of the thyroid receptor (TR) signaling pathway (AID 743066; calls by dose curve)
[4] = qHTS assay to identify small molecule antagonists of the estrogen receptor alpha (ER-alpha) signaling pathway - cell viability counter screen (AID 743074; calls by dose curve;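 note: HEK293 cells carrying ER-alpha-UAS-bla reporter stimulated with 17beta-estradiol; nearly all actives have a fitted effect of over 45% in size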; note: potency is the fitted concentration of half-maximal effect)
[5] = qHTS assay to identify small molecule antagonists of the estrogen receptor alpha (ER-alpha) signaling pathway using the BG1 cell line - cell viability counter screen (AID 743081);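 note: compound given together with 17beta-estradiol as the ER stimulus; series mostly up to about 70 µM; nearly all actives have a fitted effect of over 45% in size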
Aromatase (Homo sapiens) = Aromatase (Homo sapiens) (UniProt P11511); experiment: qHTS assay to identify aromatase inhibitors (AID 743083); note: series mostly up to about 70 µM; nearly all actives have a fitted effect of over 55% in size
[6] = qHTS assay to identify aromatase inhibitors - cell viability counter screen (AID 743084);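 note: cells stimulated with testosterone during compound exposure; nearly all actives have a fitted effect of over 55% in size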; note: potency is the fitted concentration of half-maximal effect
[7] = target: Aryl hydrocarbon receptor (Homo sapiens) (UniProt P35869); experiment: qHTS assay to identify small molecule that activate the aryl hydrocarbon receptor (AhR) signaling pathway (AID 743085); note: nearly all actives have a fitted effect of over 15% in size; note: potency is the fitted concentration of half-maximal effect;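 for activation: HG2L7.5c1 human HepG2 liver cells with stably integrated DRE-driven firefly reporter; series mostly up to about 70 µM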
Outline: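 AhR agonist activity is inferred from enhanced light output of a DRE-controlled firefly luciferase reporter in HepG2 cells, measured with ONE-Glo following 24 h treatment at 37C.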

[8] = qHTS assay to identify small molecule that activate the aryl hydrocarbon receptor (AhR) signaling pathway - cell viability counter screen (AID 743086); note: nearly all actives have a fitted effect of over 45% in size; note: potency is the fitted concentration of half-maximal effect
Outline: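 Cytotoxicity counter screen: CellTiter-Fluor signal (30 min, 37 C) in 4000 HepG2 cells/well carrying the DRE-luciferase reporter, following 24 h compound exposure at 37 C.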

[9] = target: Peroxisome proliferator-activated receptor gamma (Homo sapiens) (UniProt P37231); experiment: qHTS assay to identify small molecule agonists of the peroxisome proliferator-activated receptor gamma (PPARg) signaling pathway (AID 743094; active = well fitted activation curve with a large enough effect in the signal ratio in the repeat runs, not every such curve was filed as active; inconclusive = weak or mixed curves, or effect the other way; inactive = no such curve, though single readings can be large or run the other way; the % refers to the signal ratio)
Outline: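 HEK293H PPARg-bla cells, 5 h settle at 37C/5% CO2; compound (DMSO) 17 h, 37C; B/G FRET substrate 1 h RT; fluorescence intensity read-out. qHTS format.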

[10] = qHTS assay to identify small molecule antagonists of the peroxisome proliferator-activated receptor gamma (PPARg) signaling pathway - cell viability counter screen (AID 743194); note: nearly all actives have a fitted effect of over 55% in size
Outline: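 Viability was measured as CellTiter-Glo luminescence in GeneBLAzer PPARg UAS-bla HEK293H cells. These cells had been exposed 17 h at 37 C to compounds together with rosiglitazone at 50 nM final, with the beta-lactamase readout taken in the same wells.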

[11] = qHTS assay for small molecule agonists of the antioxidant response element (ARE) signaling pathway (AID 743202; active = well fitted activation curve with a large enough effect in the signal ratio in the repeat runs, not every such curve was filed as active; inconclusive = weak or mixed curves, or effect the other way; inactive = no such curve, though single readings can be large or run the other way; the % refers to the signal ratio; note: potency is the fitted concentration of half-maximal effect)
Outline: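 After 16 hours of compound treatment at 37 C, HepG2 cells with a stably integrated ARE-driven beta-lactamase reporter were loaded 2 hours at room temperature with LiveBLAzer B/G FRET substrate and fluorescence intensity measured.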

[12] = qHTS assay for small molecule agonists of the antioxidant response element (ARE) signaling pathway - cell viability counter screen (AID 743203; calls by dose curve; note: nearly all actives have a fitted effect of over 55% in size)
Outline: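 Luminescence read-out (CellTiter-Glo, 30 min at room temperature) measured cell viability in the same wells as the ARE beta-lactamase reporter. HepG2 ARE-bla cells were treated with compounds for 16 hrs at 37C/5% CO2.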

[13] = qHTS assay for small molecule activators of the heat shock response signaling pathway - cell viability counter screen (AID 743209); note: nearly all actives have a fitted effect of over 50% in size; note: potency is the fitted concentration of half-maximal effect
Outline: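 HSE-bla HeLa; 1500 cells/well; overnight 37 C, 5% CO2; compound 5 h 37 C; LiveBLAzer B/G substrate 2.5 h RT; CellTiter-Glo 30 min RT; luminescence.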

[14] = qHTS assay for small molecule activators of the heat shock response signaling pathway (AID 743210; active = well fitted activation curve with a large enough effect in the signal ratio in the repeat runs, with a control signal flat, not every such curve was filed as active; inconclusive = weak or mixed curves; the % refers to the signal ratio; note: series mostly up to about 63 µM)
Outline: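 Compound exposure lasted 5 h at 37 C in HeLa cells carrying a heat-shock-element-driven beta-lactamase reporter. Read-out: fluorescence intensity after 2.5 h room-temperature loading with LiveBLAzer B/G FRET substrate.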

[15] = target: Estrogen receptor (Homo sapiens) (UniProt P03372); experiment: qHTS assay to identify small molecule agonists of the estrogen receptor alpha (ER-alpha) signaling pathway (AID 743075; calls by dose curve;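 note: HEK293 GripTite cells with ER-alpha and UAS-driven beta-lactamase reporter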; note: potency is the fitted concentration of half-maximal effect)
[16] = target: Estrogen receptor (Homo sapiens) (UniProt P03372); experiment: qHTS assay to identify small molecule agonists of the estrogen receptor alpha (ER-alpha) signaling pathway using the BG1 cell line (AID 743079); note: nearly all actives have a fitted effect of over 20% in size; note: potency is the fitted concentration of half-maximal effect
[17] = qHTS assay to identify small molecule antagonists of the estrogen receptor alpha (ER-alpha) signaling pathway using the BG1 cell line (AID 743080; calls by dose curve;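 note: BG1 cells stimulated with 17beta-estradiol alongside compound; series mostly up to about 70 µM; nearly all actives have a fitted effect of over 25% in size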)
Outline: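 Luminescence from a 4×ERE-luciferase reporter in BG1-Luc-4E2 cells served as read-out. Cells, pre-cultured 5 days in stripped-serum phenol-red-free medium, were exposed to compound with 17beta-estradiol co-stimulation for 21.5 h at 37 C.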

[18] = target: Peroxisome proliferator-activated receptor gamma (Homo sapiens) (UniProt P37231); experiment: qHTS assay to identify small molecule antagonists of the peroxisome proliferator-activated receptor gamma (PPARg) signaling pathway (AID 743191; calls by dose curve; note: series mostly up to about 63 µM; nearly all actives have a fitted effect of over 30% in size)
Outline: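 Beta-lactamase reporter under UAS control in HEK293H PPARg-bla cells; compound treatment 17 h at 37C. Read-out: fluorescence intensity after 1 h room-temperature incubation with LiveBLAzer B/G FRET substrate.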

Chain of Aromatase (Homo sapiens) (P11511 whole entry, looked up): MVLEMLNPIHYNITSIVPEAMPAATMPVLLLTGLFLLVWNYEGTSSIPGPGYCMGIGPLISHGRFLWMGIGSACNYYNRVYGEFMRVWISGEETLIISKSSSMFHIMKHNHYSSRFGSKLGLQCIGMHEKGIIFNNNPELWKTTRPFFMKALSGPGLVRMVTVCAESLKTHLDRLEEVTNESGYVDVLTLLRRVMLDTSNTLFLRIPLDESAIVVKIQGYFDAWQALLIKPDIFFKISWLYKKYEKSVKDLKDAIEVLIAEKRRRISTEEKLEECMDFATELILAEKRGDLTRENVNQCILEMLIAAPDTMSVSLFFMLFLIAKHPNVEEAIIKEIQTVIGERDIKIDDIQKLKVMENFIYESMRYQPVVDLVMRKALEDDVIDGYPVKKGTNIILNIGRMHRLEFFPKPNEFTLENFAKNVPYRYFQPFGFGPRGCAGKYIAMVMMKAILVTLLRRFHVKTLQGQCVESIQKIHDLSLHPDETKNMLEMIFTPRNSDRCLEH
Chain of Estrogen receptor (Homo sapiens) (P03372 whole entry, looked up): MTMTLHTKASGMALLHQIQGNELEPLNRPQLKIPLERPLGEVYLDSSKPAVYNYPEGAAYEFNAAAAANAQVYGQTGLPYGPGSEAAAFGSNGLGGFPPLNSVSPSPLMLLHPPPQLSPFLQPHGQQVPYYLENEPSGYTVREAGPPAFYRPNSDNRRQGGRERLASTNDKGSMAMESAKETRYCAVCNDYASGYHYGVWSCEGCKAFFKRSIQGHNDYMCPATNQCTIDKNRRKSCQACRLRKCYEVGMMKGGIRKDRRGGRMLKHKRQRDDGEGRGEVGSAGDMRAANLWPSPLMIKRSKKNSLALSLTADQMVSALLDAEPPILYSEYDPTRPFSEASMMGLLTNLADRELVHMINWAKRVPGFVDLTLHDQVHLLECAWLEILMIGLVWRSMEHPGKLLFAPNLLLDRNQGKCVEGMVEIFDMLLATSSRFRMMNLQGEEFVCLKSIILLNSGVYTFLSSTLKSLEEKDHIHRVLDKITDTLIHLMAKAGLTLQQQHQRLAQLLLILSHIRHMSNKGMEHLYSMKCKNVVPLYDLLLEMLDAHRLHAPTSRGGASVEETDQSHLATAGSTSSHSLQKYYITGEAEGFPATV
Chain of Aryl hydrocarbon receptor (Homo sapiens) (P35869 whole entry, looked up): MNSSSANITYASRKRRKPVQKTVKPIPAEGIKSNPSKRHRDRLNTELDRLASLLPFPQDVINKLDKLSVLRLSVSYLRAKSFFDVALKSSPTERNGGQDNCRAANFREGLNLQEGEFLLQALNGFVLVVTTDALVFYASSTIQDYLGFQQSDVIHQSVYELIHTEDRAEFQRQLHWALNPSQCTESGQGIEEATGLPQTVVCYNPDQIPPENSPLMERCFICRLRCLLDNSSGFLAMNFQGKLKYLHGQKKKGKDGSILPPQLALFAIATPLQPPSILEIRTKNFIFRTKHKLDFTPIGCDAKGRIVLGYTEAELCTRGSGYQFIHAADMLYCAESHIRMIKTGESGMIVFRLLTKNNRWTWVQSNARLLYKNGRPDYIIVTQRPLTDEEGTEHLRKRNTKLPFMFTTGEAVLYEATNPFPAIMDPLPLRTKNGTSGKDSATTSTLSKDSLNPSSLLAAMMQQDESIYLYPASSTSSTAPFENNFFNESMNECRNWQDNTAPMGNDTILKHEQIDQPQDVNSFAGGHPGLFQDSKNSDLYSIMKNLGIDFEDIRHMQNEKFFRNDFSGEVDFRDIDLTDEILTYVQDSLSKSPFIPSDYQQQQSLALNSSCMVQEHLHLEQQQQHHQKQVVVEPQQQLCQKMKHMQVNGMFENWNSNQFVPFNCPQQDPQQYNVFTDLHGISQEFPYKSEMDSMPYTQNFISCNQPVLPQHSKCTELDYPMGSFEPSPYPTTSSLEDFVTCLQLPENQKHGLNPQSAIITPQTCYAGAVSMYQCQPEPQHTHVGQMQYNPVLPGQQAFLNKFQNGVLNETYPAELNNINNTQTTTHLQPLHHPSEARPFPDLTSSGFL
Chain of Peroxisome proliferator-activated receptor gamma (Homo sapiens) (P37231 whole entry, looked up): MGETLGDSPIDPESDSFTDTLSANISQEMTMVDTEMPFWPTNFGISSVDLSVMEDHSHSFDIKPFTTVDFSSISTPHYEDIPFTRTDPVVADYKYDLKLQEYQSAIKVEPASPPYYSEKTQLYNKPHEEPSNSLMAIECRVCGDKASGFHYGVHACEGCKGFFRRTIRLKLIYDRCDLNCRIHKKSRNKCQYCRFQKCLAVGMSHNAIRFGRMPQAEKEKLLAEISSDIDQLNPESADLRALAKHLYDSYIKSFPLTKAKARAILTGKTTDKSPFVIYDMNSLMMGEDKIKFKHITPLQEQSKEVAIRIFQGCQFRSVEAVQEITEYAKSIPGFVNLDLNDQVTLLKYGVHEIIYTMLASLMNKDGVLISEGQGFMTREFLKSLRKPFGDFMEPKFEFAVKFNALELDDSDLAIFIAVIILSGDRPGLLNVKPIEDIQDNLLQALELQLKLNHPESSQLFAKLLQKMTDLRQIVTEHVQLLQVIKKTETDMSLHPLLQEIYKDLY

For `C=CCCCCCCCCCC`, the Potency [1] was “inactive”, the Potency [2] was “inactive” and the Potency [3] was “inactive”. For the same molecule, the Potency [4] was “inactive”, the Potency [5] was “inactive” and the Potency (Aromatase (Homo sapiens)) was “inactive”. For the same molecule, the Potency [6] was “inactive”, the Potency [7] was “inactive” and the Potency [8] was “inactive”. The outcome [9] was “inactive”, the Potency [10] was “inactive” and the Potency [11] was “inactive”. For the same molecule, the Potency [12] was “inactive”, the Potency [13] was “inactive” and the outcome [14] was “inactive”.

For `ClC/C=C/CCl`, the Potency [1] was “inactive”, the Potency [2] was “inactive” and the Potency [3] was “inactive”. For the same molecule, the Potency [4] was “inactive”, the Potency [15] was “inactive” and the Potency [16] was “inactive”. For the same molecule, the Potency [17] was “inactive”, the Potency [5] was “inactive” and the Potency (Aromatase (Homo sapiens)) was “inactive”. For the same molecule, the Potency [6] was “inactive”, the outcome [9] was “inactive” and the Potency [10] was “inactive”. For the same molecule, the Potency [11] was 24.1 µM (active) and 24.5 µM (active), the Potency [12] was “inactive” and the Potency [13] was “inactive”. For the same molecule, the outcome [14] was “inactive”.

In the case of `Cc1ccc(C)c(O)c1`, the Potency [1] was “inactive”, the Potency [2] was “inactive” and the Potency [3] was “inactive”. For the same molecule, the Potency [4] was “inactive”, the Potency [5] was “inactive” and the Potency (Aromatase (Homo sapiens)) was “inactive”. For the same molecule, the Potency [6] was “inactive”, the Potency [7] was “inactive” and the Potency [8] was “inactive”. For the same molecule, the outcome [9] was “inactive”, the Potency [18] was “inactive” and the Potency [10] was “inactive”. The Potency [11] was “inactive”, the Potency [12] was “inactive” and the Potency [13] was “inactive”. The outcome [14] was “inactive”.

With `Nc1ccc2c(O)cc(S(=O)(=O)O)cc2c1` the Potency [1] was “inactive”, the Potency [2] was 54.5 µM (active) and the Potency [3] was “inactive”. The Potency [4] was “inactive”, the Potency [5] was “inactive” and the Potency (Aromatase (Homo sapiens)) was “inactive”. The Potency [6] was “inactive”, the Potency [7] was “inactive” and the Potency [8] was 9.7 µM (active). For the same molecule, the Potency [10] was “inactive”, the Potency [12] was “inactive” and the Potency [13] was “inactive”. The outcome [14] was “inactive”.

For `CCC(Cc1c(I)cc(I)c(N)c1I)C(=O)O` (stereo not given), the Potency [1] was “inactive”, the Potency [2] was “inactive” and the Potency [3] was “inactive”. For the same molecule, the Potency [4] was “inactive”, the Potency [15] was 8.11 µM [inconclusive] (active) and 5.32 µM [activator] (active) and the Potency [16] was “inactive”. The Potency [17] was “inactive”, the Potency [5] was “inactive” and the Potency (Aromatase (Homo sapiens)) was “inactive”. The Potency [6] was “inactive”, the Potency [7] was “inactive” and the outcome [9] was “inactive”. The Potency [10] was “inactive”, the Potency [11] was 23.6 µM (active) and the Potency [12] was “inactive”. For the same molecule, the Potency [13] was “inactive” and the outcome [14] was “inactive”.

In the case of `CCCCCCCC/C=C\CCCCCCCC(=O)O`, the Potency [1] was “inactive”, the Potency [2] was “inactive” and the Potency [3] was “inactive”. The Potency [4] was “inactive”, the Potency [15] was “inactive” and the Potency [16] was “inactive”. The Potency [17] was “inactive”, the Potency [5] was “inactive” and the Potency (Aromatase (Homo sapiens)) was “inactive”. The Potency [6] was “inactive”, the Potency [7] was “inactive” and the outcome [9] was “inactive”. For the same molecule, the Potency [10] was “inactive”, the Potency [11] was “inactive” and the Potency [12] was “inactive”. For the same molecule, the Potency [13] was “inactive and 34.7 µM (active)”.

For `CC/C=C\C/C=C\C/C=C\CCCCCCCC(=O)O`, the Potency [1] was “inactive”, the Potency [2] was “inactive” and the Potency [3] was “inactive”. For the same molecule, the Potency [4] was “inactive”, the Potency [5] was “inactive” and the Potency (Aromatase (Homo sapiens)) was “inactive”. The Potency [6] was “inactive”, the Potency [7] was “inactive” and the Potency [8] was “inactive”. The Potency [10] was “inactive”, the Potency [11] was “inactive and 34.4 µM (active)” and the Potency [12] was “inactive”. The Potency [13] was “inactive” and the outcome [14] was “inactive”.

For `Brc1nc2ccccc2s1`, the Potency [1] was “inactive”, the Potency [2] was “inactive” and the Potency [3] was “inactive”. For the same molecule, the Potency [15] was “inactive”, the Potency [16] was “inactive” and the Potency [17] was “inactive”. The Potency [5] was “inactive”, the Potency (Aromatase (Homo sapiens)) was “inactive” and the Potency [6] was “inactive”. For the same molecule, the Potency [7] was 30.5 µM (active) and 13.7 µM (active), the Potency [8] was “inactive” and the outcome [9] was “inactive”. For the same molecule, the Potency [10] was “inactive”, the Potency [12] was “inactive” and the Potency [13] was “inactive”. For the same molecule, the outcome [14] was “inactive”.

With `Nc1ccc2c(c1)C(=O)c1ccccc1C2=O` the Potency [1] was “inactive”, the Potency [2] was “inactive” and the Potency [3] was “inactive”. For the same molecule, the Potency [15] was “inactive”, the Potency [16] was 268 nM (active) and 686 nM (active) and the Potency [5] was “inactive”. The Potency (Aromatase (Homo sapiens)) was “inactive”, the Potency [6] was 60 µM (active) and inactive and the Potency [7] was 4.77 µM (active) and 3.06 µM (active). For the same molecule, the outcome [9] was “inactive”, the Potency [18] was “inactive” and the Potency [10] was “inactive”. For the same molecule, the Potency [12] was “inactive”, the Potency [13] was “inactive” and the outcome [14] was “inactive”.

In the case of `CC[C@]12CCCN3CCc4c(n(c5ccccc45)[C@@](O)(C(=O)OC)C1)[C@@H]32`, the Potency [1] was “inactive”, the Potency [3] was “inactive” and the Potency [4] was “inactive”. The Potency [5] was “inactive”, the Potency (Aromatase (Homo sapiens)) was “inactive” and the Potency [6] was “inactive”. The Potency [7] was “inactive”, the outcome [9] was “inactive” and the Potency [18] was “inactive”. For the same molecule, the Potency [10] was “inactive”, the Potency [11] was “inactive” and the Potency [12] was “inactive”. The Potency [13] was “inactive” and the outcome [14] was “inactive”.

With `Clc1ccc(Sc2cc(Cl)c(Cl)cc2Cl)cc1` the Potency [1] was “inactive”, the Potency [2] was “inactive” and the Potency [3] was “inactive”. For the same molecule, the Potency [4] was “inactive”, the Potency [5] was “inactive” and the Potency (Aromatase (Homo sapiens)) was “inactive”. The Potency [6] was “inactive”, the Potency [8] was “inactive” and the outcome [9] was “inactive”. The Potency [10] was “inactive”, the Potency [11] was “inactive” and the Potency [12] was “inactive”. For the same molecule, the Potency [13] was “inactive”.

In the case of `C[N+](C)(C)CCO`, the Potency [1] was “inactive”, the Potency [3] was “inactive” and the Potency [4] was “inactive”. The Potency [17] was “inactive”, the Potency [5] was “inactive” and the Potency (Aromatase (Homo sapiens)) was “inactive”. The Potency [6] was “inactive”, the Potency [7] was “inactive” and the Potency [8] was “inactive”. The outcome [9] was “inactive”, the Potency [10] was “inactive” and the Potency [11] was “inactive”. The Potency [12] was “inactive” and the Potency [13] was “inactive”.

In the case of `C[C@]12CC[C@@H]3c4ccc(O)cc4CC[C@H]3[C@@H]1CC[C@H]2O`, the Potency [2] was 9.86 µM (active) and 24.3 µM (active), the Potency [3] was “inactive” and the Potency [4] was “inactive”. For the same molecule, the Potency [5] was “inactive”, the Potency [6] was “inactive” and the Potency [7] was “inactive”. For the same molecule, the Potency [8] was “inactive”, the outcome [9] was “inactive” and the Potency [10] was “inactive”. For the same molecule, the Potency [12] was “inactive”, the Potency [13] was “inactive” and the outcome [14] was “inactive”.

For `OCCNCCO`, the Potency [1] was “inactive”, the Potency [4] was 17.4 µM (active) and inactive and the Potency [15] was “inactive”. The Potency [16] was “inactive”, the Potency [17] was “inactive” and the Potency [5] was “inactive”. For the same molecule, the Potency (Aromatase (Homo sapiens)) was “inactive”, the Potency [6] was “inactive” and the Potency [7] was “inactive”. For the same molecule, the Potency [10] was “inactive”, the Potency [11] was “inactive” and the Potency [12] was “inactive”. For the same molecule, the Potency [13] was “inactive” and the outcome [14] was “inactive”.
